# Test results as given in PubChem BioAssay AID1645838 (ICCB-Longwood Screening Facility, Harvard Medical School, 2021).
# Out of some 2,000 compounds screened, about 100 (5%) were called active. No stated cut-off is given here; in the data, active means z-score above about 2; inactive means the rest. What follows is part of a selection rich in actives, with near analogues and random picks from the rest. Residues, ends and D or L forms follow the SMILES beside them. *: point of attachment. Cbz = O=C(OCc1ccccc1)*
# Test: modulators of mitochondrial supercomplex assembly, cell-based, luminescence, Hoechst nuclei count (AID 1645838);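 further: control cybrid cells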;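 on z-score: higher means more mitochondrial supercomplex formation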
# Settings: Cells, luminescence/Hoechst cell count ratio, supercomplex reporter; for z-score: stronger effect = higher value; for cell count: measured here: cell number, Hoechst nuclei count
# [1] = library stock concentration (final well concentration not given) 46 uM
# [2] = library stock concentration (final well concentration not given) 80 uM
# [3] = library stock concentration (final well concentration not given) 400 uM
# [4] = library stock concentration (final well concentration not given) 2 mM
# [5] = library stock concentration (final well concentration not given) 10 mM
# [6] = library stock concentration (final well concentration not given) 278 uM
# [7] = library stock concentration (final well concentration not given) 1.67 mM
compound,measurement,setting,value
CCCCCCCCCCCCCCCCSC[C@H](COP(=O)([O-])OCC[N+](C)(C)C)NC(=O)CCCCCCCCCCCCCCC,z-score,,-0.387 (inactive)
same,cell count,,5820
C#CCC(Cc1cnc2nc(N)nc(N)c2n1)c1ccc(C(=O)NC(CCC(=O)O)C(=O)O)cc1 (stereo not given),outcome,library stock 278 µM,inactive; censored for cell count
same,outcome,library stock 1.67 mM,inactive; censored for cell count
same,outcome,library stock 10 mM,inactive; censored for cell count
same,z-score,[1],1.41 (inactive)
same,cell count,[1],2070
CCCCCCCCCCCCCCC(=O)N[C@H]1CCOC1=O,outcome,,inactive; censored for cell count
CSCCC(NC(=O)C(CC(C)C)NC(=O)CNC(=O)C(NC(=O)C(Cc1ccccc1)NC(=O)C(CO)NC(=O)C(CC(=O)O)NC(=O)[C@H](NC(=O)C(CCCCN)NC(=O)C(N)Cc1cnc[nH]1)C(C)O)C(C)C)C(N)=O (stereo not given in full),z-score,[2],-0.214 (inactive)
same,z-score,[3],-0.449 (inactive)
same,z-score,[4],-0.151 (inactive)
same,z-score,[5],-0.389 (inactive)
same,cell count,[2],6630
same,cell count,[3],6610
same,cell count,[4],6500
same,cell count,[5],6040
Cn1ncnc1C1c2n[nH]c(=O)c3cc(F)cc(c23)NC1c1ccc(F)cc1 (stereo not given),outcome,library stock 10 mM,inactive; censored for cell count
same,z-score,[2],1.87 (inactive)
same,z-score,[3],3.69 (active)
same,z-score,[4],6.89 (active)
same,cell count,[2],3700
same,cell count,[3],2650
same,cell count,[4],1700
CC#C[C@]1(O)CC[C@@H]2[C@@H]3CCC4=CC(=O)CCC4=C3C(c3ccc(N(C)C)cc3)C[C@@]21C (stereo not given in full),z-score,[2],-0.535 (inactive)
same,z-score,[3],-0.414 (inactive)
same,z-score,[4],-0.596 (inactive)
same,z-score,[5],-0.985 (inactive)
same,cell count,[2],5620
same,cell count,[3],5640
same,cell count,[4],5480
same,cell count,[5],4850
Cc1cc(C)cc(NC(=O)Nc2ccc(S(N)(=O)=O)cc2)c1,z-score,[2],-0.282 (inactive)
same,z-score,[3],-0.269 (inactive)
same,z-score,[4],-0.436 (inactive)
same,z-score,[5],-0.561 (inactive)
same,cell count,[2],5270
same,cell count,[3],5260
same,cell count,[4],5280
same,cell count,[5],5230
CCCCCC(=O)CC[C@H]1[C@H](O)CC(=O)[C@@H]1C/C=C\CCCC(=O)O,z-score,,0.0242 (inactive)
same,cell count,,5260
CCCCCC(=O)CC[C@H]1[C@H](O)CC(=O)[C@@H]1CCCCCCC(=O)O,z-score,,3.62 (active)
same,cell count,,3870
CCCCC[C@@H](O)CC[C@H]1[C@H](O)CC(=O)[C@@H]1CCCCCCC(=O)O,z-score,,0.414 (inactive)
same,cell count,,5360
CCCCC[C@H](O)/C=C/[C@@H]1[C@@H](C/C=C\CCCC(=O)NCCO)[C@@H](O)C[C@H]1O,z-score,,-0.4 (inactive)
same,cell count,,5500
COc1ccc(C2(O)CCC(N3CCC(NC(=O)CNC(=O)c4cccc(C(F)(F)F)c4)C3)CC2)cn1 (stereo not given),z-score,[2],0.226 (inactive)
same,z-score,[3],0.00991 (inactive)
same,z-score,[4],-0.208 (inactive)
same,z-score,[5],-0.124 (inactive)
same,cell count,[2],5820
same,cell count,[3],5470
same,cell count,[4],6300
same,cell count,[5],5360
CC(C)CC(C=O)NC(=O)C(CC(C)C)NC(=O)C(CC(C)C)NC(=O)OCc1ccccc1 (stereo not drawn) (Cbz-Leu-Leu-Leu-aldehyde; configuration not given here),outcome,library stock 1.67 mM,inactive; censored for cell count
same,outcome,library stock 10 mM,inactive; censored for cell count
same,z-score,[1],-0.417 (inactive)
same,z-score,[6],-0.122 (inactive)
same,cell count,[1],6590
same,cell count,[6],5640
Cc1cc(N2CCOCC2)cc2[nH]c(-c3c(NCC(O)c4cccc(Cl)c4)cc[nH]c3=O)nc12 (stereo not given),z-score,[2],0.23 (inactive)
same,z-score,[3],0.0421 (inactive)
same,z-score,[4],0.963 (inactive)
same,z-score,[5],5.5 (active)
same,cell count,[2],5280
same,cell count,[3],5710
same,cell count,[4],4590
same,cell count,[5],1770
CCCCC[C@H](O)/C=C/[C@H]1[C@H](O)CC(=O)[C@@H]1C/C=C/CCCC(=O)O,z-score,,0.327 (inactive)
same,cell count,,4880
CC(C)=CCC/C(C)=C/CC/C(C)=C/CC[C@]1(C)CCc2c(C)c(O)c(C)c(C)c2O1,z-score,,-0.823 (inactive)
same,cell count,,5060
NS(=O)(=O)OCC1CC(n2ccc3c(NC4CCc5ccccc54)ncnc32)CC1O (stereo not given),outcome,library stock 1.67 mM,inactive; censored for cell count
same,outcome,library stock 10 mM,inactive; censored for cell count
same,z-score,[1],1.02 (inactive)
same,z-score,[6],4.89 (active)
same,cell count,[1],5390
same,cell count,[6],2380
CCCCC[C@H](O)/C=C/[C@H]1CC[C@@H](O)[C@@H]1C/C=C\CCCC(=O)O,z-score,,-0.672 (inactive)
same,cell count,,5720
NCc1cccc2ccncc12,z-score,,-0.00644 (inactive)
same,cell count,,5160
CCCCC/C=C/C=C1/C=CC(=O)[C@@H]1CCCCCCC(=O)O,z-score,,-0.804 (inactive)
same,cell count,,5740
CN1c2ccc([N+](=O)[O-])cc2N=C(c2ccc(C(=O)O)cc2)c2cc3c(cc21)C(C)(C)CCC3(C)C,z-score,[1],-0.143 (inactive)
same,z-score,[6],-0.194 (inactive)
same,z-score,[7],-0.234 (inactive)
same,z-score,[5],-0.264 (inactive)
same,cell count,[1],5860
same,cell count,[6],5990
same,cell count,[7],5440
same,cell count,[5],4270
O=C(O)c1ccc2nc(-c3cc(Cl)cc(Cl)c3)oc2c1,z-score,[1],0.415 (inactive)
same,z-score,[6],0.328 (inactive)
same,z-score,[7],0.106 (inactive)
same,z-score,[5],0.34 (inactive)
same,cell count,[1],6810
same,cell count,[6],6930
same,cell count,[7],7500
same,cell count,[5],7380
O=C(O)c1cc2ccccc2c(Cc2c(O)c(C(=O)O)cc3ccccc23)c1O,z-score,[2],-0.00825 (inactive)
same,z-score,[3],0.355 (inactive)
same,z-score,[4],0.379 (inactive)
same,z-score,[5],0.06 (inactive)
same,cell count,[2],4700
same,cell count,[3],4390
same,cell count,[4],4510
same,cell count,[5],4530
Nc1ccc(O)c(C(=O)O)c1,z-score,,-0.67 (inactive)
same,cell count,,5710
O=C(O)c1cc(O)c2ccccc2c1O,z-score,[1],0.31 (inactive)
same,z-score,[6],1.17 (inactive)
same,z-score,[7],0.601 (inactive)
same,z-score,[5],2.64 (active)
same,cell count,[1],6560
same,cell count,[6],6080
same,cell count,[7],6240
same,cell count,[5],3940
C=C1C[C@H](O)[C@H](C/C=C\CCCC(=O)O)[C@H]1/C=C/[C@@H](O)CCCCC,z-score,,-0.218 (inactive)
same,cell count,,5720
CC(C)c1ccccc1S(=O)(=O)c1cc(N)c2ncccc2c1[N+](=O)[O-],z-score,[1],-0.201 (inactive)
same,z-score,[6],0.537 (inactive)
same,z-score,[7],0.241 (inactive)
same,z-score,[5],2.73 (active)
same,cell count,[1],6190
same,cell count,[6],6010
same,cell count,[7],6020
same,cell count,[5],4420
CC(C)(O)c1ccccc1CCC(SCC1(CC(=O)O)CC1)c1cccc(C=Cc2ccc3ccc(Cl)cc3n2)c1 (stereo not given),z-score,[2],0.0351 (inactive)
same,z-score,[3],-0.104 (inactive)
same,z-score,[4],-0.0351 (inactive)
same,z-score,[5],-0.342 (inactive)
same,cell count,[2],5230
same,cell count,[3],5680
same,cell count,[4],5330
same,cell count,[5],4770
CCCCC[C@H](O)/C=C/[C@H]1[C@H](O)CC(=O)[C@H]1C/C=C\CCCC(=O)OC(C)C,z-score,,0.469 (inactive)
same,cell count,,4980
CCCNC(=O)C1OC1C(=O)N[C@@H](C(=O)N1CCCC1C(=O)O)C(C)CC (stereo not given in full),z-score,[2],-0.18 (inactive)
same,z-score,[3],0.0728 (inactive)
same,z-score,[4],-0.0724 (inactive)
same,z-score,[5],-0.194 (inactive)
same,cell count,[2],4940
same,cell count,[3],4970
same,cell count,[4],4760
same,cell count,[5],5370
O=c1c(-c2ccc(O)c(O)c2)coc2cc(O)ccc12,z-score,[1],-0.245 (inactive)
same,z-score,[6],-0.0571 (inactive)
same,z-score,[7],-0.19 (inactive)
same,z-score,[5],0.665 (inactive)
same,cell count,[1],6940
same,cell count,[6],6400
same,cell count,[7],6560
same,cell count,[5],5440
O=c1c(-c2ccc(O)cc2)coc2cc(O)cc(O)c12,z-score,,0.997 (inactive)
same,z-score,[1],0.276 (inactive)
same,z-score,[6],-0.193 (inactive)
same,z-score,[7],0.316 (inactive)
same,z-score,[5],2.63 (active)
same,cell count,,5200
same,cell count,[1],6440
same,cell count,[6],6300
same,cell count,[7],6710
same,cell count,[5],5450
O=c1c(-c2ccc(O)cc2)coc2cc(O)ccc12,z-score,,0.504 (inactive)
same,cell count,,5430
O=C(Oc1nsnc1N1CCCCC1)N1CCOCC1,z-score,[2],0.263 (inactive)
same,z-score,[3],0.6 (inactive)
same,z-score,[4],0.737 (inactive)
same,z-score,[5],1.45 (inactive)
same,cell count,[2],4950
same,cell count,[3],4960
same,cell count,[4],4530
same,cell count,[5],4260
CCCCCCCCCCCCCCC(F)C(=O)O (stereo not given),z-score,,-0.112 (inactive)
same,cell count,,5870
CC(C)CCOc1ccc(N)cc1,z-score,,-0.619 (inactive)
same,cell count,,5370
N=C(N)c1ccc2cc(OC(=O)c3ccc(N=C(N)N)cc3)ccc2c1,z-score,[1],0.0192 (inactive)
same,z-score,[6],0.31 (inactive)
same,z-score,[7],-0.356 (inactive)
same,z-score,[5],-0.0213 (inactive)
same,cell count,[1],6960
same,cell count,[6],6430
same,cell count,[7],7070
same,cell count,[5],6560
O=C(O)c1ccc(Nc2ncc3c(n2)-c2ccc(Cl)cc2C(c2c(F)cccc2F)=NC3)cc1,outcome,library stock 10 mM,inactive; censored for cell count
same,z-score,[2],-0.747 (inactive)
same,z-score,[3],-0.464 (inactive)
same,z-score,[4],-0.071 (inactive)
same,cell count,[2],4990
same,cell count,[3],4350
same,cell count,[4],3530
Cc1cnc(Nc2ccc(F)cc2Cl)nc1-c1c[nH]c(C(=O)NC(CO)c2cccc(Cl)c2)c1 (stereo not given),outcome,library stock 10 mM,inactive; censored for cell count
same,z-score,[1],-0.208 (inactive)
same,z-score,[6],-0.12 (inactive)
same,z-score,[7],2.01 (active)
same,cell count,[1],6210
same,cell count,[6],6120
same,cell count,[7],3060
COc1cc(Nc2ncc3c(n2)-c2ccc(Cl)cc2C(c2c(F)cccc2OC)=NC3)ccc1C(=O)O,outcome,library stock 1.67 mM,inactive; censored for cell count
same,outcome,library stock 10 mM,inactive; censored for cell count
same,z-score,[1],-0.133 (inactive)
same,z-score,[6],1.85 (inactive)
same,cell count,[1],5510
same,cell count,[6],2620
CC(Cc1cc2c(c(C(N)=O)c1)N(CCCO)CC2)NCCOc1ccccc1OCC(F)(F)F (stereo not given),z-score,[2],-1.47 (inactive)
same,z-score,[3],-1.87 (inactive)
same,z-score,[4],-2.9 (inactive)
same,z-score,[5],-3.02 (inactive)
same,cell count,[2],5980
same,cell count,[3],5330
same,cell count,[4],5440
same,cell count,[5],5520
COc1ccc(Br)c(-c2nc3ccccc3c(=O)o2)c1,outcome,library stock 10 mM,inactive; censored for cell count
same,z-score,[2],-0.298 (inactive)
same,z-score,[3],-0.159 (inactive)
same,z-score,[4],-0.345 (inactive)
same,cell count,[2],5250
same,cell count,[3],5070
same,cell count,[4],5030
O=c1[nH]oc2cc(Cl)ccc12,z-score,[1],-0.28 (inactive)
same,z-score,[6],0.381 (inactive)
same,z-score,[7],-0.301 (inactive)
same,z-score,[5],0.402 (inactive)
same,cell count,[1],6680
same,cell count,[6],6710
same,cell count,[7],6630
same,cell count,[5],6300
O=P(O)(O)OC1C(O)C(OP(=O)(O)O)C(O)C(OP(=O)(O)O)C1O (stereo not given),z-score,,-0.332 (inactive)
same,cell count,,5290
CC(C)CC(NC(=O)NC(CCC(=O)O)C(=O)O)C(=O)O (stereo not given),z-score,[1],-0.295 (inactive)
same,z-score,[6],0.0106 (inactive)
same,z-score,[7],0.469 (inactive)
same,z-score,[5],0.233 (inactive)
same,cell count,[1],6480
same,cell count,[6],6530
same,cell count,[7],6460
same,cell count,[5],6410
